Bioassay records as filed in PubChem BioAssay.
In the library only some 2.4% were active in any assay of this set; here they are far more common.
M1 antag = blocks human M1 muscarinic receptor. 1.3% of 360,000 active. CHO-K1 hM1, Fluo-8 calcium fluorescence, ACh EC80 antagonist. AID 588852. P11229. inhibition, % at 3 µM;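 active = percent inhibition above its own plate's cutoff, namely the mean of that plate's compound wells plus 3 SD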;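 note: peak over basal fluorescence ratio during 140 s after agonist addition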
Target sequence (P11229 whole entry, looked up): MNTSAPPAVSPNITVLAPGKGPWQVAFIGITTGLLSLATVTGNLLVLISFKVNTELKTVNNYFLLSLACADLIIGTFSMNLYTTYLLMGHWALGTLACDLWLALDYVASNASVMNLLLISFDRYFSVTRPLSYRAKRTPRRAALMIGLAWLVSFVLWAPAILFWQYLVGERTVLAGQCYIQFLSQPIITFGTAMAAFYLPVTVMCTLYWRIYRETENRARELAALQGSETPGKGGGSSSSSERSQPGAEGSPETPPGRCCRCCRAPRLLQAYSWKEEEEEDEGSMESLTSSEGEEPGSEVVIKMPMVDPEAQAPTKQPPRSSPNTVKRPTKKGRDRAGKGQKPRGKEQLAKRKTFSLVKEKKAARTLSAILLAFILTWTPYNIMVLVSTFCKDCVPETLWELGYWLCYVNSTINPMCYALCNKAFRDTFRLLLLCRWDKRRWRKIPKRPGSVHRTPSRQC
M1 PAM = positive allosteric modulators of human M1 muscarinic receptor; CHO-K1 hM1, Fluo-8 calcium fluorescence, ACh EC20; 0% = ACh EC20, 100% = maximal ACh; AID 588819; activation, % at 3 µM; 0.088% of 360,000 active; in the data active = activation above about 19%, passing the limit was not always enough
CHRM1 agonist = agonists of human M1 muscarinic receptor | P11229 | 0.33% of 360,000 active | AID 588814 | activation, % at 3 µM | CHO-K1 hM1, Fluo-8 calcium fluorescence, agonist mode; 0% DMSO, 100% acetylcholine EC100;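 active = activation above the run's mean compound activation plus 3 SD, cut at about 16% in these data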;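 note: peak over basal fluorescence ratio within a 140 s kinetic read after compound addition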
M1 ag parental = nonselective activator or artifact in parental CHO-K1 cells; Fluo-8 calcium fluorescence; scaled to maximal ATP response, vehicle zero; activation, % at 3 µM; 0.48% of 360,000 active; AID 602248; in the data active = activation above about 15%;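 note: untransfected CHO-K1 host cells lacking M1 receptor as counterscreen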
M1 PAM parental = M1 PAM counterscreen hit in parental CHO-K1 cells; ATP EC20, Fluo-8 calcium fluorescence; 0% at ATP EC20, 100% at ATP max; activation, % at 3 µM; 0.02% of 360,000 active;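 active = activation above the run cutoff, the mean activation of all test compounds plus 3 SD, cut at about 40% in these data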;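 note: peak over basal fluorescence ratio in a 140 s read after ATP addition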
CHO-K1 Ca antag = counter-screen for M1 antagonists: effect in parental CHO-K1 cells; ATP-induced calcium, Fluo-8 fluorescence; inhibition, % at 3 µM; 0.6% of 360,000 active; AID 602250;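 active = inhibition above a per-plate cutoff, the plate's mean sample inhibition plus 3 SD, cut at about 24% in these data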
Numbers stand for hits.

Screening COc1ccc(NC(=O)c2cc3ccccc3cc2OC)cc1 returned M1 antag inactive, M1 PAM inactive, CHRM1 agonist inactive, M1 ag parental inactive, M1 PAM parental inactive and CHO-K1 Ca antag inactive.
NC(c1ccccc1)c1csc(Nc2cc(Oc3ccccc3)ncn2)n1 (stereo not given) was read as M1 antag 60.4, M1 PAM inactive, CHRM1 agonist inactive, M1 ag parental inactive, M1 PAM parental inactive and CHO-K1 Ca antag inactive.
`CCOC(=O)c1[nH]c2cc3c(cc2c1CCCN1C(=O)c2ccccc2C1=O)OCCO3` gave M1 antag inactive, M1 PAM inactive, CHRM1 agonist inactive, M1 ag parental inactive, M1 PAM parental inactive and CHO-K1 Ca antag inactive.
For CCCCNC(=O)C1(C)CCC(=O)N1CCOC (stereo not given) the results were M1 antag inactive, M1 PAM inactive, CHRM1 agonist inactive, M1 ag parental inactive, M1 PAM parental inactive and CHO-K1 Ca antag 33.
For NC(=O)c1ccsc1NC(=O)COC(=O)COc1ccccc1[N+](=O)[O-] the results were M1 antag inactive, M1 PAM inactive, CHRM1 agonist inactive, M1 ag parental inactive, M1 PAM parental inactive and CHO-K1 Ca antag inactive.
`CCn1c(C)c(C(C)=O)c(N2CCN(C(c3ccccc3)c3ccccc3)CC2)nc1=S` gave M1 antag 53.5, M1 PAM inactive, CHRM1 agonist inactive, M1 ag parental inactive, M1 PAM parental inactive and CHO-K1 Ca antag inactive.
`O=C(Cc1ccccc1Cl)c1ccccc1` gave M1 antag inactive, M1 PAM 32.1, CHRM1 agonist inactive, M1 ag parental inactive, M1 PAM parental inactive and CHO-K1 Ca antag inactive.
C#CCCCCCCC#CCN(C)C was read as M1 antag inactive, M1 PAM inactive, CHRM1 agonist 41, M1 ag parental inactive, M1 PAM parental inactive and CHO-K1 Ca antag 26.
For CCCCCn1c2c(c(=N)c3ccccc31)CCC2 the results were M1 antag inactive, M1 PAM inactive, CHRM1 agonist inactive, M1 ag parental inactive, M1 PAM parental inactive and CHO-K1 Ca antag inactive.
For CCOC(=O)c1cnc2cc(-c3ccc(C)cc3)nn2c1C the results were M1 antag inactive, M1 PAM inactive, CHRM1 agonist inactive, M1 ag parental inactive, M1 PAM parental inactive and CHO-K1 Ca antag inactive.
Screening COc1cccc(C(=O)NCC(=O)N2CCN(c3ccc(C(F)(F)F)cn3)CC2)c1 returned M1 antag 37, M1 PAM inactive, CHRM1 agonist inactive, M1 ag parental inactive, M1 PAM parental inactive and CHO-K1 Ca antag 27.
Screening C=CCN(CC=C)S(=O)(=O)c1ccc2nc(NC(=O)C(C)C)sc2c1 returned M1 antag inactive, M1 PAM inactive, CHRM1 agonist 23.9, M1 ag parental 33.2, M1 PAM parental 43.3 and CHO-K1 Ca antag inactive.
`CCNC(=S)N/N=C/c1ccc(OCC(=O)Nc2ccc(OC)cc2)c(OC)c1` gave M1 antag 39, M1 PAM inactive, CHRM1 agonist inactive, M1 ag parental inactive, M1 PAM parental inactive and CHO-K1 Ca antag inactive.
For O=C(NNC(=S)NC(=O)c1ccccc1[N+](=O)[O-])c1ccccc1[N+](=O)[O-] the results were M1 antag inactive, M1 PAM inactive, CHRM1 agonist inactive, M1 ag parental inactive, M1 PAM parental inactive and CHO-K1 Ca antag inactive.
Screening O=C1C(=C2CCc3ccccc32)Cc2ccccc21 returned M1 antag inactive, M1 PAM inactive, CHRM1 agonist inactive, M1 ag parental inactive, M1 PAM parental inactive and CHO-K1 Ca antag inactive.
`COc1ccc(N=Nc2nc3ccc(Br)cc3n2C)cc1` gave M1 antag inactive, M1 PAM inactive, CHRM1 agonist 17, M1 ag parental 18, M1 PAM parental inactive and CHO-K1 Ca antag inactive.
Screening COc1ccc(NC(=O)CN(C)C(=O)Cc2ccc(S(=O)(=O)N3CCOCC3)s2)cc1 returned M1 antag inactive, M1 PAM inactive, CHRM1 agonist inactive, M1 ag parental inactive, M1 PAM parental inactive and CHO-K1 Ca antag inactive.
Screening O=S(=O)(c1ccc(F)cc1)N1CCC(N2CCCC2)CC1 returned M1 antag inactive, M1 PAM inactive, CHRM1 agonist inactive, M1 ag parental inactive, M1 PAM parental inactive and CHO-K1 Ca antag 40.
For COc1ccc(-c2csc(C(C)(O)c3cccnc3)n2)cn1 (stereo not given) the results were M1 antag inactive, M1 PAM inactive, CHRM1 agonist inactive, M1 ag parental inactive, M1 PAM parental inactive and CHO-K1 Ca antag inactive.
For COc1ccccc1NC(=O)CN1CCN(CC(=O)Nc2ccc(OCc3ccccc3)cc2)CC1 the results were M1 antag 16, M1 PAM inactive, CHRM1 agonist inactive, M1 ag parental inactive, M1 PAM parental inactive and CHO-K1 Ca antag inactive.
For CCOc1cc(C)c(S(=O)(=O)Nc2ccc3cn[nH]c3c2)cc1C the results were M1 antag 31.6, M1 PAM inactive, CHRM1 agonist inactive, M1 ag parental inactive, M1 PAM parental inactive and CHO-K1 Ca antag inactive.
For CCOC(=O)c1ccc(N2CCN(c3ccccc3F)CC2)c(NC(=O)Nc2cccc(OC)c2)c1 the results were M1 antag 31.6, M1 PAM inactive, CHRM1 agonist inactive, M1 ag parental inactive, M1 PAM parental inactive and CHO-K1 Ca antag 41.2.
`O=C(C1COc2ccccc2O1)N1CCN(c2ccccc2Cl)CC1` (stereo not given) gave M1 antag inactive, M1 PAM inactive, CHRM1 agonist inactive, M1 ag parental inactive, M1 PAM parental inactive and CHO-K1 Ca antag inactive.
For COc1ccc(C2CC(c3cccs3)=NN2C(=O)CSc2nncn2C)cc1OC (stereo not given) the results were M1 antag inactive, M1 PAM inactive, CHRM1 agonist inactive, M1 ag parental inactive, M1 PAM parental inactive and CHO-K1 Ca antag inactive.
COc1ccccc1CCC(=O)Nc1ncc(C)s1 was read as M1 antag inactive, M1 PAM inactive, CHRM1 agonist inactive, M1 ag parental inactive, M1 PAM parental inactive and CHO-K1 Ca antag inactive.
CCC(=O)NC(=S)Nc1ccc(N2CCN(C(=O)c3ccc(Cl)cc3)CC2)cc1 was read as M1 antag inactive, M1 PAM inactive, CHRM1 agonist inactive, M1 ag parental inactive, M1 PAM parental inactive and CHO-K1 Ca antag inactive.
CN1C[C@@H]2C[C@@H](C3=Cc4cc(Cl)ccc4OC3)N3CCC[C@@]23C1=O was read as M1 antag inactive, M1 PAM inactive, CHRM1 agonist inactive, M1 ag parental inactive, M1 PAM parental inactive and CHO-K1 Ca antag inactive.
